Experimental data reported in ChEMBL document CHEMBL1201862, “PubChem BioAssay data set” (2004).
Values joined by “and” are separate entries in the source; they are usually repeats but may differ in a detail not shown here. Identical values can stand only once. Among all 400,000 compounds or so, about 2,100 (0.53%) were called active. Another 14% or so got no clear call; they are omitted. No rule for the calls is given here. Shown is part of a subset that was picked to be rich in actives.

Biological target: Ataxin-2 (Homo sapiens) (UniProt Q99700)
Sequence (Q99700 whole entry): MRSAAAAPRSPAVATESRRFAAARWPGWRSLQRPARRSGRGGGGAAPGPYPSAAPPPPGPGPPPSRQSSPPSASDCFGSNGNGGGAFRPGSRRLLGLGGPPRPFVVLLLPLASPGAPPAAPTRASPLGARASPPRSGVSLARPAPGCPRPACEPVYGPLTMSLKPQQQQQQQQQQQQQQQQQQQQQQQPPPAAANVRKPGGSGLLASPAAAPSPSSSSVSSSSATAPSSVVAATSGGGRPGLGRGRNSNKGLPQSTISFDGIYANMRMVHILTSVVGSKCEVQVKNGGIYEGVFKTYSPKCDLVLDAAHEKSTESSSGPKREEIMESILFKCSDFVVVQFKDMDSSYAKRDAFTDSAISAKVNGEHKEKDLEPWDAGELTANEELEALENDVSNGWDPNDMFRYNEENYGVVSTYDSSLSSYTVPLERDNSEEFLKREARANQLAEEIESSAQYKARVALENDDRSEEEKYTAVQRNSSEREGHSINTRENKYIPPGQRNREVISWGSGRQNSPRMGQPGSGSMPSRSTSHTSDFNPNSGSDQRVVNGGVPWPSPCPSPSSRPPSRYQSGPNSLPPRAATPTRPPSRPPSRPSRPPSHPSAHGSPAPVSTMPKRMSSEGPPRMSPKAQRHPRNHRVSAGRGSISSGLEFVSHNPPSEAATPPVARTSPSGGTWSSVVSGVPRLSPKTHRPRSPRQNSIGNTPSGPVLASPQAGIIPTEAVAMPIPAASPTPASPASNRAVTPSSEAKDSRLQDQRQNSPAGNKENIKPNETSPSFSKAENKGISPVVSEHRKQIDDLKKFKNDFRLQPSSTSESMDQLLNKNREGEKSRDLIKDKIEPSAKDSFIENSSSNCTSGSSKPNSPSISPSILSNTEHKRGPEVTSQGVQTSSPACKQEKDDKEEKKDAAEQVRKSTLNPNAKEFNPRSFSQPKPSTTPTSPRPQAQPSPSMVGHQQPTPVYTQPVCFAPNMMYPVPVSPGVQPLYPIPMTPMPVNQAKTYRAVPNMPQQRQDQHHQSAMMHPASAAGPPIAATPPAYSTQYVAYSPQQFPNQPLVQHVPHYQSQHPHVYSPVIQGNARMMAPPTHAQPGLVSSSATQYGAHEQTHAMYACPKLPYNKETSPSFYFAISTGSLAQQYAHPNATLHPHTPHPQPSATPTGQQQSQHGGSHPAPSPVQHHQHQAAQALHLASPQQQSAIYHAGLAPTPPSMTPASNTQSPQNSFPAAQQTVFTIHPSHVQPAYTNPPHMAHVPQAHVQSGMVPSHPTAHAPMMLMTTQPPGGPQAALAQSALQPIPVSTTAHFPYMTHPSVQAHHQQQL
Test: qHTS for Inhibitors of ATXN expression.
Type: functional

Row | SMILES | Potency
1 | COc1ccccc1OCc1ccc(C(=O)NC(C)c2ccccc2)o1 (centres undefined) | inactive
2 | COc1ccc2c(c1)/C(=C\c1cccc(/C=C3/C(=O)Nc4ccc(OC)cc43)n1)C(=O)N2 | 0.891 µM (active)
3 | CC(C)c1ccc(Nc2c(-c3ccccc3O)nc3cnccn23)cc1 | 39.8 µM (active)
4 | CCC(C)[C@H]1CN=C(S)N1CCc1cc(C(F)(F)F)cc(C(F)(F)F)c1 (some centres undefined) | 35.5 µM (active)
5 | O=C(c1cccs1)N1CCN(C(=O)c2cccs2)C1=S | 39.8 µM (active)
6 | O=C(Cc1cc(O)nc(O)n1)NCCN1CCOCC1 | inactive
7 | COc1ccc(C(=O)/C=C/c2ccc(O)cc2)c(O)c1CC=C(C)C | 39.8 µM (active)
8 | COc1ccc(-c2csc(-c3cccs3)n2)cc1OC | inactive
9 | Cc1ccc(NC(=O)CCc2nnc3ccc(N4CCC5(CC4)OCCO5)nn23)nc1 | inactive
10 | Cc1ccc(S(=O)(=O)Nc2cc(C)c(O)c(Sc3nnc(C)[nH]3)c2)cc1 | inactive
11 | COc1cccc(OC)c1C(=O)Nc1ccccc1Sc1ccccc1 | inactive
12 | O=C1C2C(c3ccccc3)CC=CC2[C@H](c2ccc(C(F)(F)F)cc2)N1Cc1ccccc1 (some centres undefined) | 15.8 µM (active)
13 | Cc1c(Cc2ccccc2)c(=O)oc2c(C)c(OCC(=O)Nc3ccc(C#N)cc3)ccc12 | inactive
14 | CCOc1ccc(NC(=O)CN2CCN(CC(=O)Nc3ccccc3OC)CC2)cc1 | inactive
15 | CN(C)CCCN(C(=O)c1ccco1)c1nc2ccc(Cl)cc2s1 | 39.8 µM (active)
16 | CCCCn1c(CNC(=O)C23CC4CC(CC(C4)C2)C3)nnc1SCC(=O)Nc1ccc(C)cc1 | 35.5 µM (active)
17 | O=C(NC1CCCC1)C(c1ccc(Cl)cc1)N(Cc1ccc(F)cc1)C(=O)CCl (centres undefined) | 39.8 µM (active)
18 | CCN(CC)c1c([N+](=O)[O-])c(=O)n(CC)c2ccccc12 | inactive
19 | CCCn1c(=O)c(C(=O)Nc2ccccc2C)c(O)c2ccccc21 | inactive
20 | Cc1ccc2c(c1)OC(c1ccc3c(c1)OCCO3)CC2=O (centres undefined) | inactive
21 | Cc1cc2nc(-c3ccco3)c(Cc3ccccc3C(F)(F)F)n2c(C)c1Br | 39.8 µM (active)
22 | O=C(CC1N=C2c3ccccc3N=C(SCC(=O)Nc3cccc(C(F)(F)F)c3)N2C1=O)NCc1cccs1 (centres undefined) | 39.8 µM (active)
23 | CCC1Cc2c(nc(N)c3c(N)nc(N4CCOCC4)c(C#N)c23)O1 (centres undefined) | inactive
24 | CCOC(=O)c1nnn(-c2nonc2N)c1-c1ccc(Br)cc1 | inactive
25 | Cc1ccc(Nc2ncc(C(=O)N3CCN(c4ccc(F)cc4)CC3)c3ccccc23)cc1Cl | inactive
26 | O=C(CNC(=O)OCc1ccccc1)Oc1cc2oc(=O)cc(-c3ccccc3)c2cc1Cl | inactive

Row | SMILES | Potency
27 | CN(C)CCCN(C(=O)CCOc1ccccc1)c1nc2c(F)cccc2s1 | 22.4 µM (active)
28 | Cc1ccc2[nH]c(/C(C#N)=C/c3ccc(-c4ccccc4C(=O)O)o3)nc2c1 | inactive
29 | NC(=O)c1cc2ccc(O)cc2o/c1=N\c1ccccc1 | inactive
30 | COc1ccc(Cl)cc1NC(=O)C(OC)c1ccccc1 (centres undefined) | inactive
31 | CC(C)Nc1nc(NCCOc2ccccc2Cl)c2sccc2n1 | 22.4 µM (active)
32 | CCCCCCc1cc2cc(S(=O)(=O)c3ccc(F)c(Cl)c3)c(=O)oc2cc1O | inactive
33 | Cc1ccc(S(=O)(=O)N2CCOCC2)cc1NC(=O)COC(=O)/C=C/c1ccco1 | inactive
34 | CCOc1ccc2nc3cc(N=Nc4ccc(N)nc4N)ccc3c(N)c2c1 | 10.6 µM (active)
35 | COc1ccc(CN([C@H](CO)CC(C)C)S(=O)(=O)N(Cc2ccccc2)[C@H](CO)CC(C)C)cc1 | 39.8 µM (active)
36 | COc1cc(C(=O)Nc2ccc(Br)cc2C(=O)c2cc(OC)c(OC)c(OC)c2)cc(OC)c1OC | inactive
37 | CC(C)(C)OC[C@H](NC(=O)c1[nH]cnc1C(=O)Nc1ccccc1F)C(=O)OC(C)(C)C | 35.5 µM (active)
38 | OC1(c2ccc(F)cc2)CCN(Cc2cccnc2)CC1 | inactive
39 | COc1cnc(-c2ccccc2)nc1Oc1ccc(Cl)cc1C | inactive
40 | COc1ccc(Cn2cc(C(=O)c3ccc(C)c(C)c3)c(=O)c3ccccc32)cc1 | 31.6 µM (active)
41 | Cc1ccc(C2N(C)C(=O)c3ccccc3N2C)cc1 (centres undefined) | inactive
42 | CN1CCN(C2Cc3ccccc3Sc3ccc(Cl)cc32)CC1 (centres undefined) | 22.4 µM (active) and 28.2 µM (active)
43 | COc1ccccc1/C=C/C(=O)OCC(=O)NCc1ccc2c(c1)OCO2 | inactive
44 | S=C(Nc1ccc2nc(-c3ccccn3)c(-c3ccccn3)nc2c1)N1CCOCC1 | inactive
45 | CCCC(=O)N(Cc1cc2cc(OC)ccc2nc1O)c1ccccc1OC | inactive
46 | Cc1cc(C)nc(OC(C(=O)O)C(OCCc2ccccc2)(c2ccc(F)cc2)c2ccc(F)cc2)n1 (centres undefined) | inactive
47 | Cc1cc(C(=O)NCCN2CCOCC2)c2ccccc2n1 | inactive
48 | Cc1cccc(C)c1Nc1sc(C(=O)c2ccccc2)c(N)c1C(=O)Nc1ccc(F)cc1 | 28.2 µM (active)
49 | COc1cc(C2CC(c3c(C)cc(C)nc3O)=NN2c2ccccc2F)cc(OC)c1OC (centres undefined) | inactive
50 | C=CCn1c2ccccc2c(=O)c2cc(C#CC[C@@H](C)O)ccc21 | inactive
51 | COc1cc2c(cc1/C=C1/NC(=O)N(CC(=O)Nc3ccccc3)C1=O)OCO2 | inactive
52 | Cc1ccc(-n2c(C)cc(C(=O)COc3cccnc3[N+](=O)[O-])c2C)cc1 | inactive

Row | SMILES | Potency
53 | CCc1sc(NC(=O)CN2CCC(C(N)=O)CC2)nc1-c1ccccc1 | inactive
54 | CCC(C)NC(=O)c1sc2nc(C)c(C(=O)Nc3ccc(C)cc3C)c(-c3ccccc3Cl)c2c1N (centres undefined) | inactive
55 | CC(C)(C)C(CN1CCCC1)OC(=O)c1ccccc1 (centres undefined) | inactive
56 | Cc1nc(SCC(=O)Nc2nc3ccccc3s2)c(C#N)c(C)c1C | inactive
57 | C=CCC[C@H](Cc1ccc(F)cc1)C(=O)OC[C@H](Cc1c[nH]c2ccccc12)NC(=O)[C@@H](CC=C)CC(=O)N(CCO)Cc1ccccc1 | 22.4 µM (active)
58 | O=C(Nc1cccc2c1C(=O)NC2=O)c1ccccc1[N+](=O)[O-] | inactive
59 | Cc1ccc(C(=O)O)cc1-c1ccc(/C=C2\SC(=O)N(CC(=O)Nc3ccc4c(c3)OCO4)C2=O)o1 | inactive
60 | Cc1ccc(-c2nc3ccc(C)cn3c2Cc2ccsc2)cc1 | 22.4 µM (active)
61 | O=C(COC(=O)CCS(=O)(=O)c1ccccc1)Nc1ccccc1 | inactive
62 | O=C(CN1CCc2ccccc21)Nc1ccc2c(c1)OCCCO2 | inactive
63 | CC1(C)CNc2cc([N+](=O)[O-])ccc2S1 | inactive
64 | CNc1snc(C)c1C(=O)OCC(=O)N(C)c1ccccc1 | inactive
65 | Cc1cc(/C=c2\sc3nc4ccccc4n3c2=O)c(C)n1-c1ccc(C(=O)O)cc1 | inactive
66 | Nc1ccc2nc(-c3ccccc3)cnc2c1 | inactive
67 | COCCNc1nc(NCCOc2ccccc2)c2sc(-c3ccccc3)cc2n1 | 25.1 µM (active)
68 | Cc1nn(C)cc1N1C(=O)c2cccc3c(N)ccc(c23)C1=O | inactive
69 | Cc1cccc(C2C=C(c3ccc(C)c(C)c3)Nc3nnnn32)c1 (centres undefined) | inactive
70 | CN1c2ccccc2C(C)(C)C12C=Nc1c(cc(N3CCOCC3)c3ccccc13)O2 (centres undefined) | inactive
71 | O=C(CCS(=O)(=O)c1ccc(F)cc1)Nc1nc(-c2ccncc2)cs1 | 39.8 µM (active)
72 | COc1cc2c(C#CCCO)c(-c3ccc(C#N)cc3)oc(=O)c2cc1OC | inactive
73 | C=CCN1C=C/C(=C\C=C(C#N)C#N)c2ccccc21 | 6.7 µM (active)
74 | Cc1ccc(C)c(-n2c3nc(=O)n(C)c(=O)c-3cc3ccccc32)c1 | inactive
75 | Cc1cccc(NC(=S)N/N=C/c2ccc([N+](=O)[O-])s2)c1 | 31.6 µM (active)
76 | Cc1cc(/C=C(\C#N)C(=O)Nc2ccccc2F)c(C)[nH]1 | inactive
77 | CCOC(=O)c1ccc(N2C(=O)C=CC2=O)cc1 | 39.8 µM (active)
78 | O=C(Oc1c(-c2ccccc2Cl)oc2ccccc2c1=O)c1ccc(Cl)cc1 | inactive

Row | SMILES | Potency
79 | CN1C/C(=C/c2ccccc2[N+](=O)[O-])C(=O)/C(=C\c2ccccc2[N+](=O)[O-])C1 | 2.99 µM (active)
80 | CCC(c1nnnn1Cc1ccco1)N(CCc1ccccc1)Cc1cc2cc(C)ccc2nc1O (centres undefined) | 39.8 µM (active)
81 | O=C(NCCCN1CCOCC1)/C(=C/c1cccnc1)NC(=O)c1ccccc1 | inactive
82 | COC(=O)c1c(-c2ccc(N(C)C)cc2)sc2ccc(OC)cc12 | inactive
83 | CN(C)CCN=c1cc(-c2ccccc2)oc2ccc(Cl)cc12 | inactive
84 | O=c1oc2ccc3ccccc3c2cc1-c1nc2ccccc2o1 | inactive
85 | O=C(c1ccc(F)cc1)C(CN1CCOCC1)c1ccccc1 (centres undefined) | 25.1 µM (active)
86 | CCCCc1ccc(-c2csc(/C(C#N)=C\c3ccco3)n2)cc1 | inactive
87 | CCOC(=O)c1cc2c(=O)n3ccccc3nc2n(Cc2ccco2)/c1=N\C(=O)c1c(F)cccc1Cl | inactive
88 | Clc1ccc(-n2c(-c3cccc(Br)c3)nc3nc4ccccc4nc32)cc1 | inactive
89 | Cc1ccc(C(=O)O)cc1-c1ccc(/C=C2\SC(=O)N(CC(=O)Nc3ccccc3)C2=O)o1 | inactive
90 | Cc1cccn2c(=O)c3cc(C(=O)N4CCCCC4)sc3nc12 | inactive
91 | OC[C@@H]1[C@@H](c2ccc(Cl)cc2)C(c2ccccc2)=NN1c1ccccc1 | inactive
92 | Cc1cc(-c2ccc(Br)s2)nc(-n2cccc2)n1 | inactive
93 | Brc1ccccc1-c1nnc(SCc2nc3ccccc3s2)o1 | inactive
94 | CN(c1ccccc1)S(=O)(=O)c1cc(C(=O)OCC(N)=O)ccc1Cl | inactive
95 | O=C1C=CC(=O)N1CCCCCCN1C(=O)C=CC1=O | 25.1 µM (active)
96 | OC(CN1CCN(C(c2ccccc2)c2ccccc2)CC1)c1ccc(Br)cc1 (centres undefined) | inactive
97 | Cc1csc(SCC(=O)Nc2ccccc2[N+](=O)[O-])n1 | inactive
98 | CCOC(=O)N1CCC(NC(=O)c2cc(C(=O)Nc3ccc(F)cc3F)ccc2CO)CC1 | inactive
99 | C[C@H]1CN([C@@H](C)CO)C(=O)Cc2cc(NC(=O)CCC(F)(F)F)ccc2O[C@H]1CN(C)Cc1ccc(C(F)(F)F)cc1 | 39.8 µM (active)
100 | Cc1ccc(Cn2cccc(-c3nc4ccccc4s3)c2=O)cc1 | inactive
101 | O=C(NCc1ccc2c(c1)OCO2)c1nc(S(=O)(=O)Cc2ccccc2F)ncc1Cl | 20 µM (active)
102 | COc1ccccc1C1CCCN1Cc1nc(-c2ccc(C)s2)oc1C (centres undefined) | inactive
103 | CSc1nc2sc3c(c2c(=O)n1CC(C)C)CC(C)(C)OC3 | inactive
104 | O=C(c1nnsc1[S+]([O-])c1ccc(Cl)cc1)N1CCOCC1 (centres undefined) | 20 µM (active)
